PubChem BioAssay (NCATS)
Inconclusive results are not listed. Activity calls are given as the source filed them. Unless noted, calls follow the shape of the full dose curve.

Tests used:
[1] = qHTS assay for small molecule antagonists of peroxisome proliferator-activated receptor delta signaling (AID 588535; active = well fitted inhibition curve with a large enough effect in the signal ratio, with a control signal flat, not every such curve was filed as active; the % refers to the signal ratio;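 as to max response: cells co-treated with a PPAR-delta agonist as stimulator during compound exposure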); conditions: HEK293T PPARd-UAS-bla, beta-lactamase FRET ratio, 18 h; 460 nm channel
Outline: (§1)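 HEK293T PPAR-delta-UAS-bla cells, 4000/well, 2% charcoal/dextran FBS; 5 h 37 C; cpd titration; 18 h 37 C; CCF4 2 h RT; FI 460/530 nm; Hill fit → IC50, efficacy.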

[2] = target: Peroxisome proliferator-activated receptor delta (Homo sapiens) (UniProt Q03181); assay: as above; conditions: HEK293T PPARd-UAS-bla, beta-lactamase FRET ratio, 18 h; series mostly up to 76.7 µM
Outline: as §1

[3] = target: Vitamin D3 receptor (Homo sapiens) (UniProt P11473); assay: qHTS assay for small molecule antagonists of vitamin D receptor signaling (AID 588541); conditions: HEK293T VDR-UAS-bla, beta-lactamase ratio, antagonist mode; series mostly up to 76.7 µM;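 also: receptor activated by calcitriol during compound treatment; % is scaled to controls: 0 for no effect and ±100 for the full control effect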
Outline: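 Antagonist-mode beta-lactamase reporter assay: HEK293T VDR-UAS-bla cells were exposed to titrated compound alongside 1-alpha,25-dihydroxyvitamin D3 at 3 nM final for 16 h. Values were normalized to the 50 nM agonist control and DMSO basal, with IC50 and efficacy from Hill equation fits.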

[4] = target: Vitamin D3 receptor (Homo sapiens) (UniProt P11473); assay: qHTS assay for small molecule agonists of vitamin D receptor signaling (AID 588543); conditions: HEK293T VDR-UAS-bla, beta-lactamase ratio, 16 h; series mostly up to 76.8 µM;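 also: 0% = DMSO basal and 100% = reference agonist control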
Outline: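 Measured: β-lactamase reporter activity (CCF4, 405 nm excitation, 460/530 nm emission) in HEK293T VDR-UAS-bla cells after 16 h compound exposure at 37 °C. Normalization against 50 nM 1α,25-dihydroxyvitamin D3 and DMSO; Hill-fit EC50.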

[5] = target: Thyroid hormone receptor beta (Homo sapiens) (UniProt P10828); assay: qHTS assay for small molecule agonists of thyroid hormone receptor beta signaling (AID 588545); conditions: TR-UAS-bla GripTite HEK 293, beta-lactamase ratio, agonist mode, 18 h, percent of T3 response, DMSO as zero; series mostly up to 76.7 µM;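 also: 0% = DMSO only and 100% = 10 nM T3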
Outline: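 Stimulation of a TR-driven beta-lactamase reporter was quantified in GripTite HEK 293 cells. Compound series ran for 18 hrs; curves were normalized to T3 and DMSO controls and fitted to yield EC50.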

[6] = target: Thyroid hormone receptor beta (Homo sapiens) (UniProt P10828); assay: qHTS assay for small molecule antagonists of thyroid hormone receptor beta signaling (AID 588547; active = well fitted inhibition curve with a large enough effect in the signal ratio, with a control signal flat, not every such curve was filed as active; the % refers to the signal ratio;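 also: cells stimulated with 0.4 nM T3 agonist during compound exposure; % is scaled to controls: 0 for no effect and ±100 for the full control effect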); conditions: TR-UAS-bla HEK293, beta-lactamase ratio, antagonist mode, 18 h
Outline: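 Inhibition of T3-driven (0.4nM final) beta-lactamase reporter activity was measured over 0.59 nM to 92 uM compound after 18 h at 37 C. The cells were GripTite HEK293 TR-UAS-bla in charcoal/dextran-stripped serum, with CCF4 ratio read-out and IC50 from Hill fits.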

[7] = target: Luciferin 4-monooxygenase (Photinus pyralis) (UniProt P08659); assay: Biochemical firefly luciferase enzyme assay for NPC (AID 624030; active = well fitted curve in the direction sought with a large enough effect; an effect the other way counts as inactive or inconclusive;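 also: purified P. pyralis luciferase at 10 nM with luciferin and ATP substrate; 0% = DMSO and -100% = full luciferase inhibition by PTC124 control; nearly all actives have a fitted effect of over 70% in size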); conditions: purified P. pyralis luciferase, luminescence, 5 min; series mostly up to 58.6 µM
Outline: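 Direct inhibition of firefly luciferase enzyme (10 nM final, 50 mM Tris Acetate) assessed by luminescence within 5 minutes. Percent activity scaled between DMSO and PTC124 positive control, with concentration-effect curves classified by fit quality and response.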

[8] = S16 Schwann cell viability assay (CellTiter-Glo assay) (AID 624031; active = well fitted curve in the direction sought with a large enough effect; an effect the other way counts as inactive or inconclusive;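 also: cellular ATP luminescence as a viability measure; plate controls were DMSO-treated cells for no effect and cell-free wells for full effect; nearly all actives have a fitted effect of over 70% in size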); conditions: S16 rat Schwann cells viability, 24 h; series mostly up to 57.5 µM
Outline: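 Native S16 rat Schwann cells in DMEM/10% FBS without phenol red were incubated overnight, then exposed to compounds for 24 h at 37 °C/5% CO2. Viability was read as ATP luminescence (CellTiter-Glo), normalized to no-cell wells and DMSO (0%).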

[9] = target: Androgen receptor (Homo sapiens) (UniProt P10275); assay: qHTS assay for small molecule agonists of androgen receptor signaling (AID 588515; active = well fitted curve in the direction sought with a large enough effect in the signal ratio, with a control signal flat; the % refers to the signal ratio; also: % is scaled to controls: 0 for no effect and ±100 for the full control effect); conditions: AR-UAS-bla HEK293, beta-lactamase ratio, agonist 16 h; stronger effect = higher value
Outline: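 EC50 and efficacy came from Hill fits of titrations (up to 92 uM) normalized to 30 nM R1881 as 100% and DMSO as 0%. Compound exposure was 16 h at 37 C on AR-UAS-bla HEK293 cells, with a 405/460/530 nm CCF4 fluorescence read.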

[10] = target: Androgen receptor (Homo sapiens) (UniProt P10275); assay: qHTS assay for small molecule antagonists of androgen receptor signaling (AID 588516; active = well fitted curve in the direction sought with a large enough effect in the signal ratio, with a control signal flat, not every such curve was filed as active; the % refers to the signal ratio; also: % is scaled to controls: 0 for no effect and ±100 for the full control effect); conditions: AR-UAS-bla HEK293, beta-lactamase ratio, antagonist mode, 16 h; series mostly up to 76.8 µM
Outline: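 Compounds tested in titration against 10 nM R1881 in AR-responsive bla reporter HEK 293 cells; CCF4 fluorescence (460/530 nm) after 16 h exposure gave IC50 and efficacy.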

[11] = target: Glucocorticoid receptor (Homo sapiens) (UniProt P04150); assay: qHTS assay for small molecule agonists of glucocorticoid receptor signaling (AID 588532; active = well fitted curve in the direction sought with a large enough effect in the signal ratio, with a control signal flat; the % refers to the signal ratio;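 also: 100% = dexamethasone at 0.1 µM and 0% = DMSO only wells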); conditions: HeLa MMTV-bla, beta-lactamase ratio, agonist, 18 h; stronger effect = higher value; percent of dexamethasone control, DMSO zero
Outline: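 Using MMTV-bla HeLa cells in medium with 1% stripped FBS and 25 mM HEPES, compounds were titrated and incubated overnight-length (18 h). Beta-lactamase cleavage of CCF4 was quantified by dual-emission fluorescence.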

[12] = target: Glucocorticoid receptor (Homo sapiens) (UniProt P04150); assay: qHTS assay for small molecule antagonists of glucocorticoid receptor signaling (AID 588533; active = well fitted inhibition curve with a large enough effect in the signal ratio, with a control signal flat, not every such curve was filed as active; the % refers to the signal ratio); conditions: HeLa MMTV-bla, GRE beta-lactamase ratio, antagonist mode, 18 h; series mostly up to 76.8 µM
Outline: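 Antagonist-mode qHTS: compound titrations added to GRE-bla HeLa cells, then dexamethasone 2 nM final; 18 h, 37 C. CCF4 FRET fluorescence normalized to dexamethasone and DMSO; IC50 from Hill fit.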

[13] = target: Peroxisome proliferator-activated receptor gamma (Homo sapiens) (UniProt P37231); assay: qHTS assay for small molecule agonists of peroxisome proliferator-activated receptor gamma signaling (AID 588536; active = well fitted curve in the direction sought with a large enough effect in the signal ratio, with a control signal flat, not every such curve was filed as active; the % refers to the signal ratio;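 also: 0% = DMSO basal wells and 100% = rosiglitazone at 2 µM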); conditions: HEK293 PPARg-UAS-bla, beta-lactamase ratio, 16 h, percent of rosiglitazone response, DMSO as zero; series mostly up to 76.7 µM
Outline: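 PPAR-gamma-UAS-bla HEK293 cells in medium with 1% charcoal/dextran-treated FBS were exposed to compounds for 16 h at 37 C. Beta-lactamase activity was read with CCF4 substrate (405 nm excitation, 460/530 nm emission).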

[14] = qHTS assay for small molecule agonists of retinoid X receptor alpha signaling (AID 588544); conditions: HEK293T RXRa-UAS-bla, beta-lactamase reporter, 18 h; 530 nm emission;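 as to activation: 0% = DMSO basal wells and 100% = reference agonist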
[15] = target: Retinoic acid receptor RXR-alpha (Homo sapiens) (UniProt P19793); assay: as above; conditions: HEK293T RXRa-UAS-bla, beta-lactamase reporter, 18 h; series mostly up to 76.7 µM
[16] = qHTS assay for small molecule antagonists of retinoid X receptor alpha signaling (AID 588546; active = well fitted inhibition curve with a large enough effect in the signal ratio, with a control signal flat, not every such curve was filed as active; the % refers to the signal ratio); conditions: HEK293T RXRa-UAS-bla, beta-lactamase ratio, antagonist mode; measured here: W530 green channel, cytotoxicity proxy
Outline: (§2)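 Beta-lactamase reporter inhibition, read as CCF4 fluorescence ratio (ex 405, em 460/530 nm) after 2 h at RT. HEK293T UAS-bla cells, 2500/well, were stimulated with 9-cis-RA at 500 or 100 nM final alongside test compound for 18 h at 37 C.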

[17] = target: Retinoic acid receptor RXR-alpha (Homo sapiens) (UniProt P19793); assay: as above; conditions: HEK293T RXRa-UAS-bla, beta-lactamase ratio, antagonist mode
Outline: as §2

[18] = target: Voltage-gated inwardly rectifying potassium channel KCNH2 (Homo sapiens) (UniProt Q12809); assay: qHTS Assay for Small Molecule Inhibitors of the Human hERG Channel Activity (AID 588834; active = well fitted curve in the direction sought with a large enough effect; an effect the other way counts as inactive or inconclusive;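 also: top concentration of the series differs between compounds; % is scaled to controls: 0 for no effect and ±100 for the full control effect; lower thallium flux fluorescence means stronger hERG block; nearly all actives have a fitted effect of over 50% in size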); conditions: U2OS BacMam hERG, FluxOR thallium flux fluorescence; series mostly up to 92.2 µM
Outline: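 Blockade is seen as reduced FluxOR thallium-flux fluorescence in U2OS cells expressing hERG from a BacMam construct, in Opti-MEM with 2% FCS. Concentration-response data fitted to the Hill equation for AC50.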

[19] = target: Bile acid receptor (Homo sapiens) (UniProt Q96RI1); assay: qHTS assay for small molecule antagonists of farnesoid X receptor signaling (AID 588526); conditions: HEK293T FXR-UAS-bla, beta-lactamase ratio, antagonist mode; series mostly up to 76.7 µM; also: % is scaled to controls: 0 for no effect and ±100 for the full control effect
Outline: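 Beta-lactamase reporter antagonist mode: HEK293T FXR-UAS-bla cells, titrated compound, CDCA stimulation, 16 h 37 C, CCF4 dye 2 h RT. Data normalized to CDCA 50 uM and DMSO; Hill-fit IC50.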

[20] = target: Peroxisome proliferator-activated receptor gamma (Homo sapiens) (UniProt P37231); assay: qHTS assay for small molecule antagonists of peroxisome proliferator-activated receptor gamma signaling (AID 588537; active = well fitted inhibition curve with a large enough effect in the signal ratio, with a control signal flat, not every such curve was filed as active; the % refers to the signal ratio;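 also: reporter cells co-stimulated with 50 nM rosiglitazone agonist during compound treatment; % of control where 0% means no effect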); conditions: HEK293 PPARg-UAS-bla, beta-lactamase ratio, antagonist mode; series mostly up to 76.8 µM
Outline: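 Antagonist mode, beta-lactamase reporter in HEK293; charcoal/dextran FBS 1%; 3000 cells/well, 37 C 6-6.5 h; cpd titration + rosiglitazone 50 nM final, 16 h 37 C; CCF4, 2 h RT; 460/530 nm; Hill fit → IC50, efficacy.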

Chain of Retinoic acid receptor RXR-alpha (Homo sapiens) (P19793 whole entry, looked up): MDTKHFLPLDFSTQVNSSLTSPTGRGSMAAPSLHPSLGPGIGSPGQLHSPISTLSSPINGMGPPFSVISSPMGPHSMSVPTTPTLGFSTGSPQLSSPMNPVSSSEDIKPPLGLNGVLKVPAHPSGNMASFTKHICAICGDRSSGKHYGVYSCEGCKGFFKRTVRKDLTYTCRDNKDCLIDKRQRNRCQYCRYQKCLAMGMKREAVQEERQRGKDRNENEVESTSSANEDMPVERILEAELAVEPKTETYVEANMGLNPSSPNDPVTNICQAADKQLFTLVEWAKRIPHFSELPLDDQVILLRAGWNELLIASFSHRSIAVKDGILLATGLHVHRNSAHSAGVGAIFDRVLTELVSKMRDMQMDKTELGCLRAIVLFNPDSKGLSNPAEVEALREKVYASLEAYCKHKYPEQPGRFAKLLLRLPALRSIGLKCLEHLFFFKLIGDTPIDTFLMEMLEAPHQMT
Chain of Peroxisome proliferator-activated receptor gamma (Homo sapiens) (P37231 whole entry, looked up): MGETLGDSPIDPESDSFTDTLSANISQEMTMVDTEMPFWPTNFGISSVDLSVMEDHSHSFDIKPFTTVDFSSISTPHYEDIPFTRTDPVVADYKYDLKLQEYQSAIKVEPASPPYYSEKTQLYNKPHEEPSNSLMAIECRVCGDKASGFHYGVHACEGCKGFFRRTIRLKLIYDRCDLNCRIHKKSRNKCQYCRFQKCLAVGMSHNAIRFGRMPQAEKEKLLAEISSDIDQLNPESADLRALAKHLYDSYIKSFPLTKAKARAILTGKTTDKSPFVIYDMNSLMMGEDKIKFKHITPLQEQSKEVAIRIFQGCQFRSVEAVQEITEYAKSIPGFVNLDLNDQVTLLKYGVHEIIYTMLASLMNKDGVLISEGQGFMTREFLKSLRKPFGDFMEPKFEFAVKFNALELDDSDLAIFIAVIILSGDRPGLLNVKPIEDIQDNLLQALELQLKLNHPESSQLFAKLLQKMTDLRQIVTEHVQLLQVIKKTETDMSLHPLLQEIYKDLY
Chain of Glucocorticoid receptor (Homo sapiens) (P04150 whole entry, looked up): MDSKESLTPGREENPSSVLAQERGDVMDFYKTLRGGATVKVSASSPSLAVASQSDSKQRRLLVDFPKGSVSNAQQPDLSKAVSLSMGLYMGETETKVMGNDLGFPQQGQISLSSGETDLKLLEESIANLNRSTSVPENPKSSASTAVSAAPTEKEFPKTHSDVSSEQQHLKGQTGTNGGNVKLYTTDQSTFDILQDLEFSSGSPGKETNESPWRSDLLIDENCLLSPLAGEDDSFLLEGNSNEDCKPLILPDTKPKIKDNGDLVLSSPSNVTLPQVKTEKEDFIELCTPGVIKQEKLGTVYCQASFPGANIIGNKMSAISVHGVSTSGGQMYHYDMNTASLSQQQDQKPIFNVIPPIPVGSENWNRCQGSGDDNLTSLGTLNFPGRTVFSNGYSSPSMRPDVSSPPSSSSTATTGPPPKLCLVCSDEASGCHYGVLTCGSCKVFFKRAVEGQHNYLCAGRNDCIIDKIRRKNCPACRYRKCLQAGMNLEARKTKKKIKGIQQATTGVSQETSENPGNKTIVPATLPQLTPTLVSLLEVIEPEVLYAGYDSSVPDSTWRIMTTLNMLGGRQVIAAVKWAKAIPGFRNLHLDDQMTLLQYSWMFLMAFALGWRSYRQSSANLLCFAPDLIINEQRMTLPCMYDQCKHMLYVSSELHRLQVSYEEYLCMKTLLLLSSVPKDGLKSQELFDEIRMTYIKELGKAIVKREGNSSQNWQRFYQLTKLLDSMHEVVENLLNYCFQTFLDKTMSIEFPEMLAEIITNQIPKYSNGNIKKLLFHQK
Chain of Thyroid hormone receptor beta (Homo sapiens) (P10828 whole entry, looked up): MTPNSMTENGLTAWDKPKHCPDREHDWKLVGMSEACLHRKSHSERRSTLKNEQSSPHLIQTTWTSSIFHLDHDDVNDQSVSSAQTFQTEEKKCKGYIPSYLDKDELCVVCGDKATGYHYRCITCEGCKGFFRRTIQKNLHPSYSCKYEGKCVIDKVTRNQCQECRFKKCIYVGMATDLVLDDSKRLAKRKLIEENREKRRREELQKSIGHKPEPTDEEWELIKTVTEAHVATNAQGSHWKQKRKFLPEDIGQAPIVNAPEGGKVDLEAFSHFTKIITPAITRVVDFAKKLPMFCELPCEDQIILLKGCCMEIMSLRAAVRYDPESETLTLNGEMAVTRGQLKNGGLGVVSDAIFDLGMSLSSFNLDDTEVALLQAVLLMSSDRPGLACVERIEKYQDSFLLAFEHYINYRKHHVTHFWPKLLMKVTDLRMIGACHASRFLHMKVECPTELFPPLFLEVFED
Chain of Vitamin D3 receptor (Homo sapiens) (P11473 whole entry, looked up): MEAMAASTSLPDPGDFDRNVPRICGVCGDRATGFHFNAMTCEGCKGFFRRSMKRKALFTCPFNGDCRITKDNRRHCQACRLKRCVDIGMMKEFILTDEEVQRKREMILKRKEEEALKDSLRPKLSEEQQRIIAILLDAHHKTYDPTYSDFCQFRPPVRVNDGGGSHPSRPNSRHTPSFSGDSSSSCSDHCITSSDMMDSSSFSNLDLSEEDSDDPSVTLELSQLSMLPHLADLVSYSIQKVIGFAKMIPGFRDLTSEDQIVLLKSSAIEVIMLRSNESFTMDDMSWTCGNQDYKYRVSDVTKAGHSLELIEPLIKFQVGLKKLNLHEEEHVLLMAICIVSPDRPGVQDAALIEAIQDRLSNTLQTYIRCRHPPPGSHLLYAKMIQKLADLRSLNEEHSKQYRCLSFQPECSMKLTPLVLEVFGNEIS
Chain of Luciferin 4-monooxygenase (Photinus pyralis) (P08659 whole entry, looked up): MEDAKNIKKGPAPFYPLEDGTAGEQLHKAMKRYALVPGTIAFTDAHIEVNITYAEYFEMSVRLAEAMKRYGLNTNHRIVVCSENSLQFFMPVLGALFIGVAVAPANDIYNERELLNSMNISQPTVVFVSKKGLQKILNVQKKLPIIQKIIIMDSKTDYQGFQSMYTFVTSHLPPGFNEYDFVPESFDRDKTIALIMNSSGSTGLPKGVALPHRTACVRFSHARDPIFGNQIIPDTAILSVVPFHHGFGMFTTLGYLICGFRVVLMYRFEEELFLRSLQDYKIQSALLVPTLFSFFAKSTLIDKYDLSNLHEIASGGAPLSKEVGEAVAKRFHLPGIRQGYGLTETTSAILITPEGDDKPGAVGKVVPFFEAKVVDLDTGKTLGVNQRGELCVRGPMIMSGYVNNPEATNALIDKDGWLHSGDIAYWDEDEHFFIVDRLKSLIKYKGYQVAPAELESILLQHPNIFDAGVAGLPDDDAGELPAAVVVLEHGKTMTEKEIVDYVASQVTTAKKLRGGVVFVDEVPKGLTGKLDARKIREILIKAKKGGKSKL
Chain of Androgen receptor (Homo sapiens) (P10275 whole entry, looked up): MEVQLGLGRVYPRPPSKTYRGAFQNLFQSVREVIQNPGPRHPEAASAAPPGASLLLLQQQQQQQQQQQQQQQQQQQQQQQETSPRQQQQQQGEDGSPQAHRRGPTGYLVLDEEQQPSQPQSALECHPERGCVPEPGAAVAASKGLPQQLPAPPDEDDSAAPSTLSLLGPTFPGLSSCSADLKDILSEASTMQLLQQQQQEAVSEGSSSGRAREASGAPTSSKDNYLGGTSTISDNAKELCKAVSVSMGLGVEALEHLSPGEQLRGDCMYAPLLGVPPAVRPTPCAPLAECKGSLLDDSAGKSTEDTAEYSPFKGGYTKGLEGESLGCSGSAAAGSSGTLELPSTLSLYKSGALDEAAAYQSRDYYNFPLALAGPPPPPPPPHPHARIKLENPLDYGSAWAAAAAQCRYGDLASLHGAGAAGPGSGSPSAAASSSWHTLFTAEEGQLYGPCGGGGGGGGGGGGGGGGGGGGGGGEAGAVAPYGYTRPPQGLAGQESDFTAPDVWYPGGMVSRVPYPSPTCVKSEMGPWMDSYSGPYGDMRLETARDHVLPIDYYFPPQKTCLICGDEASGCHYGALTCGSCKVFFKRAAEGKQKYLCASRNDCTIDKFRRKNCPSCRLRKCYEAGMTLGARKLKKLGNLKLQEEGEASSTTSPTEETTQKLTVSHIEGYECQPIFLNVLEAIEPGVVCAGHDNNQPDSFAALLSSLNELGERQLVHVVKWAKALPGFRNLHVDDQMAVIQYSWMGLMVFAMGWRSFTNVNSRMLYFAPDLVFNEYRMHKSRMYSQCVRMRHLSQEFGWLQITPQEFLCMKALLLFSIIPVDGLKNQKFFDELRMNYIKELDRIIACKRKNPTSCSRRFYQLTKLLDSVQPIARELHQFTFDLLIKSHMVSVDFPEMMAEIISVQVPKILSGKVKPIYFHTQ
Chain of Peroxisome proliferator-activated receptor delta (Homo sapiens) (Q03181 whole entry, looked up): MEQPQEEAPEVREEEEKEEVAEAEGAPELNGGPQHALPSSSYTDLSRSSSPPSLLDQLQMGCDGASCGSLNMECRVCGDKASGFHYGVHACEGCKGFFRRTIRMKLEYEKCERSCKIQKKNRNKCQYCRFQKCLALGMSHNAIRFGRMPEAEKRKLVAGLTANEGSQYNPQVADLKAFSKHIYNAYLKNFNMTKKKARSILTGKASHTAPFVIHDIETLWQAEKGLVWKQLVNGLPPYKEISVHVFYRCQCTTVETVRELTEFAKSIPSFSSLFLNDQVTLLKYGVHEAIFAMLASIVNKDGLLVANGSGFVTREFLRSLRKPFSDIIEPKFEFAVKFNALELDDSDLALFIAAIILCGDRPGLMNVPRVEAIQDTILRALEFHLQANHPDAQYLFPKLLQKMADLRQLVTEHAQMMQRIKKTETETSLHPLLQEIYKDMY

O=C(/C=C/C=C/c1ccc2c(c1)OCO2)N1CCCCC1
max response [1]: -63.1%
outcome [2]: inactive
outcome [3]: inactive
outcome [4]: inactive
outcome [5]: inactive
activity change % (negative = inhibition) [6]: -4.09% (inactive)

CCc1cccc2c3c([nH]c12)[C@@](CC)(CC(=O)O)OCC3
outcome [7]: inactive
outcome [8]: inactive

COc1ccc(CCC(=O)c2c(O)cc(O[C@@H]3O[C@H](CO)[C@@H](O)[C@H](O)[C@H]3O[C@@H]3O[C@@H](C)[C@H](O)[C@@H](O)[C@H]3O)cc2O)cc1O
activation [9]: 12.1% (inactive)
outcome [10]: inactive
activation [11]: -0.542% (inactive)
outcome [12]: inactive
outcome [13]: inactive
outcome [3]: inactive
outcome [4]: inactive
max response [14]: 1.28%
outcome [15]: inactive
outcome [5]: inactive
max response [16]: -15.7%
max response [17]: 10.3% (inactive)
activity change % (negative = inhibition) [6]: -11.4% (inactive)
outcome [18]: inactive

CCOC(=O)C(CCc1ccccc1)NC(C)C(=O)N1Cc2ccccc2CC1C(=O)O (stereo unspecified)
outcome [7]: inactive
outcome [8]: inactive

C=C1C[C@]23C[C@@]1(O)CC[C@H]2[C@@]12C=C[C@H](O)[C@@](C)(C(=O)O1)[C@H]2[C@@H]3C(=O)O
outcome [19]: inactive
activation [11]: -5.06% (inactive)
outcome [12]: inactive
max response [1]: 8.68%
outcome [2]: inactive
outcome [13]: inactive
outcome [20]: inactive
outcome [3]: inactive
outcome [4]: inactive
max response [14]: -10.6%
outcome [15]: inactive
outcome [5]: inactive
max response [16]: 4.31%
max response [17]: 6.93% (inactive)
activity change % (negative = inhibition) [6]: 23.9% (inactive)
outcome [18]: inactive

CCC(=O)OCC(=O)[C@@]1(OC(=O)CC)[C@@H](C)C[C@H]2[C@@H]3CCC4=CC(=O)C=C[C@]4(C)[C@@]3(F)[C@@H](O)C[C@@]21C
outcome [7]: inactive
